# Screens deposited in PubChem by National Center for Advancing Translational Sciences (NCATS).
# HEK293 viab = counter-screen for SNCA expression inhibitors: cell viability; Potency, µM (series often up to 57.1 µM), for the others: at the top dose activity change, negative = cytotoxicity, most hits filed as cytotoxic; AID 1671193; 0.12% of 150,000 active; HEK-293-SNCA-luc viability, GF-AFC fluorescence, 24 h;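 note: potency is the fitted concentration of half-maximal effect; 0% = DMSO-treated cells and -100% = medium-only wells without cells; nearly all actives have a fitted effect of over 30% in size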
#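 HEK-293-SNCA-luc cells (1500/well) plated 24 h, then exposed 24 h to a dilution series; GF-AFC added 30 min at 37C, fluorescence 405/540 nm; normalised to medium-only and DMSO wells, Hill fit.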
# KDM5B inh = inhibitors of human KDM5B histone demethylase. KDM5B demethylase, FDH-coupled NADH fluorescence (FDH is formaldehyde dehydrogenase). Potency, µM (highest dose often 57.7 µM), hits mostly inhibitors. 2.6% of 220,000 active. AID 1347165; note: potency is the fitted concentration of half-maximal effect; 0% is about no effect; nearly all actives have a fitted effect of over 70% in size
# Target sequence (Q9UGL1 whole entry, looked up): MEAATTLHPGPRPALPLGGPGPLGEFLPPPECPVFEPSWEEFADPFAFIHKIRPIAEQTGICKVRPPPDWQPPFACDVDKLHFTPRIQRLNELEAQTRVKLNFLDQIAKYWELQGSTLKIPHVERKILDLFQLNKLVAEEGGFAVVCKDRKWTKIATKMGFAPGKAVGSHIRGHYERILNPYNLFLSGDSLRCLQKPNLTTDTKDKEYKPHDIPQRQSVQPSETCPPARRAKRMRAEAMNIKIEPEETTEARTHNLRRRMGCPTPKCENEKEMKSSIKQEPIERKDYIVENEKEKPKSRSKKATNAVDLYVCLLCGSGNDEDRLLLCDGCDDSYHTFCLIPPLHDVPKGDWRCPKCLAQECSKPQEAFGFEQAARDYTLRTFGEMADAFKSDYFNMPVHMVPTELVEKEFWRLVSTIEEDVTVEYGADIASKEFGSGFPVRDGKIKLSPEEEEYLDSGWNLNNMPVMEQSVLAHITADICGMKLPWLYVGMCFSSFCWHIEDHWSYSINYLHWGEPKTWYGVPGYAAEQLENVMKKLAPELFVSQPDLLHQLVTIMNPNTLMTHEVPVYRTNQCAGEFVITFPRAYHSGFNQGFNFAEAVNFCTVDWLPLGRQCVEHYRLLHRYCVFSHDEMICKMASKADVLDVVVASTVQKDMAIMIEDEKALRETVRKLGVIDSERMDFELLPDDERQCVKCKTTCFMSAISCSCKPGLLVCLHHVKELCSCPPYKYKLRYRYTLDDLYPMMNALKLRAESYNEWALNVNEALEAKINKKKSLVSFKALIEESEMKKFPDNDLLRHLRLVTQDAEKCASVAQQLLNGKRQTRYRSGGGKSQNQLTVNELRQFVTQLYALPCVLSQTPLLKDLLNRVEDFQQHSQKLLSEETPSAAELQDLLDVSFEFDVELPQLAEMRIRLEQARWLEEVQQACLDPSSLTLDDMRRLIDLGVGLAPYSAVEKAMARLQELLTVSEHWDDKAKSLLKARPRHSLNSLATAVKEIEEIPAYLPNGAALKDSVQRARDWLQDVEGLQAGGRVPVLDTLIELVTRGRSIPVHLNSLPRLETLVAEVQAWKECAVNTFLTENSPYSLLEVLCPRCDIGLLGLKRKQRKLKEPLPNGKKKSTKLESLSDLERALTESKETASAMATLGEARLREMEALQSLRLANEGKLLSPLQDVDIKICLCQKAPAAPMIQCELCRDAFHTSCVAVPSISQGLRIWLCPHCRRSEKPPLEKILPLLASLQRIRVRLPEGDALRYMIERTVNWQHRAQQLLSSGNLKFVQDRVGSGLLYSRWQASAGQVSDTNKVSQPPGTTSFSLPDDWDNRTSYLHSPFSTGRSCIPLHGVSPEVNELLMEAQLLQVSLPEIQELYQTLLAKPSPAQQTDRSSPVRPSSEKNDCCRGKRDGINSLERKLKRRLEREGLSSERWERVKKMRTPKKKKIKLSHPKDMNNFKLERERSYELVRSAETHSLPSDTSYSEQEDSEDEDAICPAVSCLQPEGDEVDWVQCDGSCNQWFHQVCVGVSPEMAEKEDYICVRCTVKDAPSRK
#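 Measured: NADH fluorescence change, 30 min, RT. System: KDM5BΔAP 200 nM final, H3K4me3 peptide, α-KG, Fe(II), ascorbate, NAD⁺ plus FDH, pH 7.5 HEPES. Compounds: titrated, 10 min pre-incubation with enzyme.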
# SNCA expr inh = SNCA gene expression inhibition | HEK-293 SNCA-luciferase knock-in, luminescence, 24 h | Potency, µM (doses to about 57.2 µM), for inactives: at the top dose activity change, negative = inhibition, most hits filed as inhibitors | 0.17% of 140,000 active | AID 1671194;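 note: potency is the fitted concentration of half-maximal effect; plate controls were DMSO cells for no effect and cell-free wells for full effect; nearly all actives have a fitted effect of over 45% in size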
# IP6K1 inhibitor = IP6K1 kinase inhibition. Q92551. 0.81% of 140,000 active. IP6K1 kinase, ADP-Glo luminescence, 2 h; active compounds read low. activity change, % (series mostly up to about 58 µM). AID 1645851; in the data active = activity change below about -25%; note: % is set by controls: 0 for no effect and ±100 for the full control effect
#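 ADP-Glo luminescence measures ADP made by human IP6K1 during a 2 h RT reaction with ATP/IP6 (mix at 1.3 mM/130 uM); top library doses 57.5 and 19.1 uM final.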
# * marks the source's active call; other numbers are inactive results; i = inactive; ? = inconclusive; . = no result shown; [ ] = dose if it differs, or a comment. Sampled rows, rich in hits. Any-hit rate of the full collection: about 2.8%. Unless noted, calls come from the whole dose curve; as a rule, active = well fitted curve in the direction sought with a large enough effect; inconclusive = small, poorly fitted or top-dose-only effect, or another doubt; inactive = no such curve, though single readings can be large; an effect the other way counts as inactive or inconclusive.
SMILES,HEK293 viab,KDM5B inh,SNCA expr inh,IP6K1 inhibitor
Cc1cc(C)c(C)c(S(=O)(=O)NC2CCN(c3ccc(=O)n(CC4CC4)n3)CC2)c1C,-14%,35µM*,?,-4
COc1ccc(Cn2c(C3CCN(C(=O)c4ccsc4)CC3)n[nH]c2=O)cc1,11%,i,4%,0
Cc1ccc(CSc2nc3ccncc3n2Cc2nc(-c3ccccc3C)oc2C)cc1,-1%,?,10µM*,-4
Oc1ccccc1CN1CCNc2cnc(-c3ccccc3)cc2C1,-9%[87.6 µM],?,-15%[87.6 µM],-22
COc1ccc(CC(=O)NC(C)C(=O)N2CCN(c3ccccn3)CC2)cc1 (configuration not stated),-1%,32µM*,-16%,22
O=C(c1ccc(Cl)s1)N1CCCC2(C1)Nc1cccnc1NC2=NC1CCCC1 (configuration not stated),-22%,28µM*,-17%,0
COc1cccc(CC(=O)NC2CCN(c3cc(-c4cccs4)[nH]n3)C2)c1 (configuration not stated),-5%,28µM*,0%,-9
O=C(CCc1cc2n(n1)CCCNC2)N1CCCC(c2nnc3ccccn23)C1 (configuration not stated),-10%,11µM*,2%,1
O=C(NCCC1=CCCCC1)C1CC(=O)N(c2n[nH]c3ccccc23)C1 (configuration not stated),7%,25µM*,24%,-1
O=C(Nc1ccc(Cl)cc1)c1nc2c(o1)CCN(Cc1cccc(O)c1)CC2,?,32µM*,-22%[87.6 µM],-9
CC1(C(=O)NCc2ccncc2)CCCc2cnc(NCc3ccccc3)nc21 (configuration not stated),1%[87.6 µM],35µM*,-22%[87.6 µM],-1
CN1C(=O)c2cccn2CC1CNC(=O)c1cc2ccccc2[nH]1 (configuration not stated),-6%,16µM*,40%,1
O=C(N[C@@H]1C[C@H](Cn2cc(CN3CCS(=O)(=O)CC3)nn2)[C@@H](O)[C@H]1O)C1CCCC1,2%,?,17%,-4
CN(Cc1ccc(Cl)cc1)Cc1ccccc1C(F)(F)F,7%[87.6 µM],i,8%[87.6 µM],1
Cc1cn2nc(C(=O)NCc3cccc(Cl)c3)cc2c(N2CCCC2)n1,5%,25µM*,?,10
Cc1ccc(Oc2ccc(NC(=O)c3n[nH]c(=O)c4ccccc34)cc2)cc1,.,i,.,.
c1cc(-c2cc(-c3ccncc3)c3cncn3c2)c2[nH]ccc2c1,-1%[87.6 µM],i,?,-6
O=C1CC2(CCN(C(=O)c3ccccc3F)CC2)Oc2ccccc21,-3%,25µM*,14%,9
Cc1nc(CN2C[C@H](C(=O)N3CCN(c4ccccn4)CC3)C[C@@H]2c2ccc(F)cc2)cs1,-7%,28µM*,-29%,-3
Cc1ccccc1-c1noc(CN2CCC(c3ccn[nH]3)CC2)n1,.,i,.,.
CCOC(=O)c1cc2c(=O)n3ccccc3nc2n(Cc2ccco2)c1=NC(=O)c1cccc(Br)c1,6%,?,2%,-4
Cc1cccc(NC(=O)CN2C(=O)C(c3ccc(F)cc3)=NC23CCCCCC3)c1C,?,?,?,12
Cn1cnc(C(=O)N[C@@H]2CN(c3ncccn3)C[C@H]2CO)c1,8%,28µM*,5%,1
Cn1ncc2c(C(=O)N3CCCC3)cc(-c3ccc([S+](C)(=O)[O-])cc3)nc21,-15%,89µM*,11%,-8
CNc1ncc(CN(C)C(=O)c2cc(S(N)(=O)=O)ccc2F)cn1,-14%,22µM*,-11%,-2
SMILES,HEK293 viab,KDM5B inh,SNCA expr inh,IP6K1 inhibitor
CCc1noc(-c2ccn3c(CNC(=O)Cc4ccccc4OC)nnc3c2)n1,2%,?,-8%,1
Cn1c2c(c3ccccc31)CN(C(=O)Nc1cccc(Br)c1)CC2,4%,?,-23%,-1
O=C(CCCc1ccccc1)N1CCC(Cc2noc(-c3ccccc3)n2)C1 (configuration not stated),-4%,.,4%,15
NC(=O)c1ccc(NC(=O)c2cc3n(n2)CC(c2ccc(Br)cc2)OC3)cc1 (configuration not stated),2%,25µM*,-8%,0
COc1ccc(C)cc1NC(=O)N1CCCC2(C1)Nc1cccnc1NC2=NC1CCCC1 (configuration not stated),?,28µM*,?,4
COC(=O)[C@@H]1Cc2c([nH]c3ccccc23)[C@H]2C[C@H](NC[C@H]3CCCO3)C[C@@H](c3ccccc3F)N21,-14%,28µM*,-12%,9
O=C(CCC[C@H]1NC[C@@H]2CC1CN(Cc1ccccc1)C2)N1CCCC1,-14%,i,-10%,-7
COCC(=O)N[C@H]1CO[C@H]2[C@@H]1OC[C@@H]2Nc1nccc(-c2cccc(F)c2)n1,-4%[87.6 µM],35µM*,22%[87.6 µM],-5
CN(C)C(=O)CCC[C@@H]1[C@H]2CCCN3CCC[C@@H](CN1C)[C@@H]23,-2%,i,-13%,6
Cn1ncc2c(C(=O)NCc3ccc(F)cc3)cc(-c3ccc([S+](C)(=O)[O-])cc3)nc21,-13%,50µM*,?,6
COc1ncccc1-c1cnc2[nH]cc(CC(=O)Nc3nc(C)cs3)c2c1,-28%[87.6 µM],i,13%[87.6 µM],-17
O=C(NCc1cccc(F)c1)c1nc2c(o1)CCN(Cc1cccc(Cl)c1)CC2,-21%[87.6 µM],35µM*,-18%[87.6 µM],7
C[C@]1(CO)[C@H]2Cc3sc(-c4ccccc4)nc3[C@@H](CC(=O)N3CCOCC3)[C@]2(C)CC[C@H]1O,2%,?,?,-8
CCC(C)Nc1ccc2nncn2n1 (configuration not stated),10%,28µM*,11%,1
COc1ccc(OC)c(CN2CCCn3nc(C)c(-c4cccnc4N4CCOCC4)c32)c1,-6%,13µM*,51%,10
CCn1ccc(C(=O)N2CCC3(CC2)c2[nH]c4ccccc4c2CCN3C)n1,-15%[12.5 µM],28µM*,51%,-4
COc1ccc(-c2ccc3nnc(CNC(=O)COc4ccc(F)cc4)n3n2)cc1,12%,28µM*,2%,8
O=C(Nc1ccc2ncnc(N3CCCCC3)c2c1)c1cncc(Br)c1,-1%,28µM*,5%,13
CCCCN(Cc1cc2cc(C)ccc2[nH]c1=O)C(=O)c1ccc(OC)c(OC)c1,.,i,.,.
CN(Cc1ccccc1)Cc1cc(C[C@H]2CNCC[C@H]2CC(=O)N2CCN(c3ccccn3)CC2)no1,-1%,18µM*,?,0
Cc1cc(C)c(CNC(=O)c2cc(-c3ccc(CN4CCOCC4)cc3)cc3c2cnn3C2CCCC2)c(=O)[nH]1,-28%,.,-15%,-12
Cn1cc(-c2cnc3[nH]cc(CC(=O)Nc4ccc(N5CCOCC5)cc4)c3c2)cn1,6%[87.6 µM],?,1%[87.6 µM],-18
c1ccc(-c2noc(-c3cncnc3NCC3CCCO3)n2)cc1 (configuration not stated),-12%,?,82%,5
